These results are taken from PubChem BioAssay (NCATS).

Molecules are shown by their SMILES. Values joined by “and” are separate entries in the source; they are usually repeats but may differ in a detail not shown here. Equal values may be shown once. Records with an inconclusive call do not appear. Active and inactive are the calls of the source. The call rests on the fitted dose curve.
Potency means the concentration at half of the fitted maximal effect.

This experiment can be described thus: Primary qHTS to identify inhibitors of SARS-CoV-2 cell entry (AID 1645846). Further: nearly all actives have a fitted effect of over 45% in size. The settings on record: SARS-CoV-2 pseudovirus cell entry assay, luminescence; activity change, negative = inhibition: at 57.1 µM (top of the series) unless noted; series mostly up to 57.1 µM. The method, boiled down: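 Using luciferase-reporting pseudoviruses carrying Wuhan-Hu-1 spike, the screen tracks entry into stably ACE2-expressing cells over 48 hr. Activity is expressed relative to spike particles versus particles lacking any fusion protein.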
(Quantitative high-throughput screening tests each substance at several concentrations.)
Take `COCCn1c2c([n+](Cc3cnccn3)c1C)C(=O)c1ccccc1C2=O`: the activity change, negative = inhibition was -98.5%.

On to `NCCS`, for which the molecule was called inactive.

`Cc1nn(Cc2ccccc2Cl)c(C)c1CN(C)CC(O)COc1ccc(Cl)cc1` (stereo not drawn): the Potency was 31.6 µM (active).

For `C=CC(=O)Nc1cccc(Oc2nc(Nc3ccc(N4CCN(C)CC4)cc3OC)ncc2Cl)c1`, the Potency was 31.6 µM (active).

As to `c1ccc2[nH]ccc2c1`, the result was inactive.

For `Cc1cc(C(=O)NNCc2ccccc2)no1`, the activity change, negative = inhibition was -26.2% [at 114 µM].

As to `COc1c(C)cnc(Cn2cnc3c(Cl)nc(N)nc32)c1C`, the activity change, negative = inhibition was -96.5%.

Take `COc1ccccc1O`: the call was inactive.

Turning to `Cc1ccc(C(=O)N(CCCN)[C@@H](c2nc3cc(Cl)ccc3c(=O)n2Cc2ccccc2)C(C)C)cc1`, the activity change, negative = inhibition was -95.6%.

As to `COc1cc(OC2CCN(C)CC2)ccc1Nc1ncc2c(n1)n(C1CCCC1)c(=O)n2C`, the Potency is 28.2 µM (active).

Turning to `O=C(Nc1cccc(Cl)c1)Nc1ncc(CCNc2ncnc3ccsc23)s1`, the Potency was 3.16 µM (active).

With `CC(C)(C)OC(=O)Nc1ccc(-c2cc(C(=O)NCCCCCCC(=O)NO)no2)cc1`, the activity change, negative = inhibition was -8.17%.

As for `CN(C)CCCN=c1c2ccccc2n(C)c2[nH]c(=O)n(C)c(=O)c12`, the Potency is 31.6 µM (active).

Regarding `CC(C)c1ccc2c(c1)c(SC(C)(C)C)c(CC(C)(C)C(=O)O)n2Cc1ccc(Cl)cc1`, the result was inactive.

In the case of `COc1cc2c(cc1OC)[C@@H]1C(=O)c3ccc4c(c3O[C@@H]1CO2)C=CC(C)(C)O4`, the activity change, negative = inhibition is -98.6%.

In the case of `O=C(Nc1ccc(F)c(C(F)(F)F)c1)Nc1nnc(-c2ccncc2)s1`, the activity change, negative = inhibition is -21.1%.

Regarding `O=c1cc(CN2CCOCC2)occ1OCCCCCSc1ccnc2cc(C(F)(F)F)ccc12`, the Potency was 10 µM (active).

In the case of `CCN(CC)CCOc1ccc(Nc2ncc3cc(-c4c(Cl)cccc4Cl)c(=O)n(C)c3n2)cc1`, the Potency is 3.16 µM (active).

As for `C[C@@H](N)C(=O)O`, the activity change, negative = inhibition is -18.7%.

Turning to `O=C(c1ccc(Nc2nccc(-c3cc4ccccc4s3)n2)cc1)N1CCC(N2CCCC2)CC1`, the Potency was 11.2 µM (active).

Consider `CC[C@@H](C)[C@H](NC(=O)[C@H](CC1CCCCC1)NC(=O)c1ccno1)C(=O)N1CCC2(CCc3ccccc32)CC1`, for which the molecule was called inactive.

With `O=C(O)CCc1ccc(NCc2cccc(Oc3ccccc3)c2)cc1`, the activity change, negative = inhibition was -10.2%.

Turning to `CN(C)c1ccc(Nc2nc(N)n(C(=O)c3c(F)cccc3F)n2)cc1`, the Potency was 12.6 µM (active).

On to `COc1cc2c(cc1O)CC[C@@H]1[C@@H]2CC[C@]2(C)[C@@H](O)CC[C@@H]12`, for which the activity change, negative = inhibition is -26.7%.

For the molecule `Nc1nc(Nc2ccc(S(N)(=O)=O)cc2)nn1C(=O)c1c(F)cccc1F`, the Potency is 1 µM (active).

As to `CC(=O)Nc1ccc([C@H](C)C(=O)Nc2ncc(C(C)C)s2)cc1`, the Potency was 3.55 µM (active).

Turning to `C=CCn1c(=O)c2cnc(Nc3ccc(N4CCN(C)CC4)cc3)nc2n1-c1cccc(C(C)(C)O)n1`, the Potency is 1.41 µM (active).

On to `C[C@@H](Oc1cc(-n2cnc3ccc(CN4CCN(C)CC4)cc32)sc1C(N)=O)c1ccccc1C(F)(F)F`, for which the activity change, negative = inhibition is -97%.

With `Nc1ccccc1NC(=O)c1ccc(CNC(=O)OCc2cccnc2)cc1`, the outcome was inactive.

As for `CN[C@@H](C)C(=O)N[C@H]1CCCC[C@H]2CC[C@@H](C(=O)N[C@@H](c3ccccc3)c3cn(CCCCc4ccc(CCCCn5cc([C@@H](NC(=O)[C@@H]6CC[C@@H]7CCCC[C@H](NC(=O)[C@H](C)NC)C(=O)N76)c6ccccc6)nn5)cc4)nn3)N2C1=O`, the activity change, negative = inhibition is -12%.

As for `CCCCCC[C@H]1C(=O)O[C@H](C)[C@H](NC(=O)c2cccc(NC=O)c2O)C(=O)O[C@@H](C)[C@@H]1OC(=O)CC(C)C`, the activity change, negative = inhibition is -94.1%.

Take `Cc1nnc(C(C)C)n1C1CC2CCC(C1)N2CC[C@H](NC(=O)C1CCC(F)(F)CC1)c1ccccc1` (stereo partly drawn): the activity change, negative = inhibition is 2.02% and -27.6%.

Take `COc1cc2nc(N3CCCN(C)CC3)nc(NC3CCN(Cc4ccccc4)CC3)c2cc1OC`: the Potency is 3.16 µM (active).

For `CC(C)C[C@H](NC(=O)CNC(=O)c1cc(Cl)ccc1Cl)B(O)O`, the activity change, negative = inhibition was -97.2% and -98.8%.

As for `CN(c1ncccc1CNc1nc(Nc2ccc3c(c2)CC(=O)N3)ncc1C(F)(F)F)S(C)(=O)=O`, the Potency is 3.16 µM (active).

In the case of `CCN1CCN(CC(=O)Nc2ccc(-c3cccc4c(=O)cc(N5CCOCC5)oc34)c3sc4ccccc4c23)CC1`, the Potency was 5.62 µM (active).

With `COc1cc2nccc(Oc3ccc(NC(=O)Nc4cc(C)on4)c(Cl)c3)c2cc1OC`, the Potency is 14.1 µM (active).

Consider `NC(=O)c1ccc(N(C(N)=O)c2c(F)cccc2F)nc1-c1ccc(F)cc1F`, for which the activity change, negative = inhibition was -20.8%.
